How the values were obtained:
[1] = target: T1, Rhodopsin kinase GRK7 (Homo sapiens) (UniProt Q8WTQ7); details: at 10 µM
T1 sequence (whole entry): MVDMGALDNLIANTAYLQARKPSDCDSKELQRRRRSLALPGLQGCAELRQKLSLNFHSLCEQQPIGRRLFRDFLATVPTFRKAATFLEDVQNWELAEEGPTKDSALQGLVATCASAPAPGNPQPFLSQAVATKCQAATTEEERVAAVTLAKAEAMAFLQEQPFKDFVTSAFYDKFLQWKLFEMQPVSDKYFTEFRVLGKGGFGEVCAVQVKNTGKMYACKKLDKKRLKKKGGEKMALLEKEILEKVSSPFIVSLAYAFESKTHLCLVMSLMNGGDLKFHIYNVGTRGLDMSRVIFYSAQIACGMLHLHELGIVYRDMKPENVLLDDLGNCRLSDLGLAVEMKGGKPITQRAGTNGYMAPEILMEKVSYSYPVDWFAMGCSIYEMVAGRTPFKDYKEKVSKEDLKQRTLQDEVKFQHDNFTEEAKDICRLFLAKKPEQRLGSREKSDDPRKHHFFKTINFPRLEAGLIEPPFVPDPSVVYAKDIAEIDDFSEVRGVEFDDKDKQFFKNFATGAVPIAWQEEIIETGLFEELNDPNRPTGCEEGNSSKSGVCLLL

[2] = target: Homeodomain-interacting protein kinase 1 (Homo sapiens) (UniProt Q86Z02); details: at 1 µM
Homeodomain-interacting protein kinase 1 (Homo sapiens), sequence (Q86Z02 whole entry, looked up): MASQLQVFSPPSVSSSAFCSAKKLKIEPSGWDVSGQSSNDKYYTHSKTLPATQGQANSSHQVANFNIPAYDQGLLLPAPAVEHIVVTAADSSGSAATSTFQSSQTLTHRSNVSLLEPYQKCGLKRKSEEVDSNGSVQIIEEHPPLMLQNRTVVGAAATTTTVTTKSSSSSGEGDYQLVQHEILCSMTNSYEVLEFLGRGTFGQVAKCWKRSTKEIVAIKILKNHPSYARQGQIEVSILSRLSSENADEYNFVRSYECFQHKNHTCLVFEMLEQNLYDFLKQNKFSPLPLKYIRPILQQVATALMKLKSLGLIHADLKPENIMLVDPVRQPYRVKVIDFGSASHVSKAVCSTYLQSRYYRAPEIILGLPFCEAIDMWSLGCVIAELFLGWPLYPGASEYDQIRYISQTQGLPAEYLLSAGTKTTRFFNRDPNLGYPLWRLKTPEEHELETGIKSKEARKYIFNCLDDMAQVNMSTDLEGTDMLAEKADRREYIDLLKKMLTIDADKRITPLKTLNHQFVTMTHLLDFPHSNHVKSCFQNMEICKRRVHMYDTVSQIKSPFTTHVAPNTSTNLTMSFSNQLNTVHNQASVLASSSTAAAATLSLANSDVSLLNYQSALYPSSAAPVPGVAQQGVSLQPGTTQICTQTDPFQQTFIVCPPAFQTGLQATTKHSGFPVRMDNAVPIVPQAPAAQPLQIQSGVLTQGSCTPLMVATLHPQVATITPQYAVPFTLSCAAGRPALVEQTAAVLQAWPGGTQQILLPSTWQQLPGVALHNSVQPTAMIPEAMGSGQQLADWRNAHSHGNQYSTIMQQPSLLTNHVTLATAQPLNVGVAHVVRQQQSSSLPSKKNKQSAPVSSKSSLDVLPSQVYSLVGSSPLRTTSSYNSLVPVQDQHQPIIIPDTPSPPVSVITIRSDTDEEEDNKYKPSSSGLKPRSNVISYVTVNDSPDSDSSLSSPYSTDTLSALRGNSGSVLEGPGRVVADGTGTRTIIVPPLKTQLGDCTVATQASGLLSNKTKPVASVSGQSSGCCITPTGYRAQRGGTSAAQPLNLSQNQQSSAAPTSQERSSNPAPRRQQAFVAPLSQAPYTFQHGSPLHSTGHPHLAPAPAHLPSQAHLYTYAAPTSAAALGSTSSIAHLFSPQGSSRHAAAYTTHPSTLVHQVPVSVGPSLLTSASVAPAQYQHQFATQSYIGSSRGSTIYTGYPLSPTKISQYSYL

[3] = target: Glycogen synthase kinase-3 alpha (Homo sapiens) (UniProt P49840); details: at 1 µM
Glycogen synthase kinase-3 alpha (Homo sapiens), sequence (P49840 2-483 limits assumed): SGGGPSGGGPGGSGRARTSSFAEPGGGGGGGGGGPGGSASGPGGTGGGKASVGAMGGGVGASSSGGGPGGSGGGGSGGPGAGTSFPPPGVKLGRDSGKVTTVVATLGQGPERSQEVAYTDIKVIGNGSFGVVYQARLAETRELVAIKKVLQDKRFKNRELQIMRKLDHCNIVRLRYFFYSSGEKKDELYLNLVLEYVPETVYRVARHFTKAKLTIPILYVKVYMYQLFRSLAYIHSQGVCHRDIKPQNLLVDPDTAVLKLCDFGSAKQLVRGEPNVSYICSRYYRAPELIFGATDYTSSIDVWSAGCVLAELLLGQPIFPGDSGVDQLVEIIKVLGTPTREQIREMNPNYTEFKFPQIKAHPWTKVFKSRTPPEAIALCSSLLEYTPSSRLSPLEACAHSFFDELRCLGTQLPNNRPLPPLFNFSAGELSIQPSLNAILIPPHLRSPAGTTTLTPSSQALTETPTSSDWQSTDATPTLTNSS

[4] = target: Glycogen synthase kinase-3 alpha (Homo sapiens) (UniProt P49840); details: at 10 µM
[5] = target: Glycogen synthase kinase-3 beta (Homo sapiens) (UniProt P49841); details: at 1 µM
Glycogen synthase kinase-3 beta (Homo sapiens), sequence (P49841 whole entry, looked up): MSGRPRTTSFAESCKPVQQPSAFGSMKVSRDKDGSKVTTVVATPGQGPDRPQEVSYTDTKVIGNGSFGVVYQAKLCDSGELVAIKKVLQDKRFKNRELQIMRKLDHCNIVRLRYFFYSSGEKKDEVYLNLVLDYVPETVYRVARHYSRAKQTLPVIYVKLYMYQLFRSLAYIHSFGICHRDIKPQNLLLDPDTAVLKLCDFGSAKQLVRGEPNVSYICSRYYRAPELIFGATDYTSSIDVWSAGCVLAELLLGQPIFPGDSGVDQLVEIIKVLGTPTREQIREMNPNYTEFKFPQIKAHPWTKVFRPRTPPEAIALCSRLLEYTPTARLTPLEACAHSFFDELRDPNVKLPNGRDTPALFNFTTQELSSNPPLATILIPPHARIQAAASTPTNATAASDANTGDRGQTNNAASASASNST

[6] = target: Glycogen synthase kinase-3 beta (Homo sapiens) (UniProt P49841); details: at 10 µM
[7] = target: Homeodomain-interacting protein kinase 1 (Homo sapiens) (UniProt Q86Z02); details: at 10 µM
[8] = target: Homeodomain-interacting protein kinase 2 (Homo sapiens) (UniProt Q9H2X6); details: at 1 µM
Homeodomain-interacting protein kinase 2 (Homo sapiens), sequence (Q9H2X6 whole entry, looked up): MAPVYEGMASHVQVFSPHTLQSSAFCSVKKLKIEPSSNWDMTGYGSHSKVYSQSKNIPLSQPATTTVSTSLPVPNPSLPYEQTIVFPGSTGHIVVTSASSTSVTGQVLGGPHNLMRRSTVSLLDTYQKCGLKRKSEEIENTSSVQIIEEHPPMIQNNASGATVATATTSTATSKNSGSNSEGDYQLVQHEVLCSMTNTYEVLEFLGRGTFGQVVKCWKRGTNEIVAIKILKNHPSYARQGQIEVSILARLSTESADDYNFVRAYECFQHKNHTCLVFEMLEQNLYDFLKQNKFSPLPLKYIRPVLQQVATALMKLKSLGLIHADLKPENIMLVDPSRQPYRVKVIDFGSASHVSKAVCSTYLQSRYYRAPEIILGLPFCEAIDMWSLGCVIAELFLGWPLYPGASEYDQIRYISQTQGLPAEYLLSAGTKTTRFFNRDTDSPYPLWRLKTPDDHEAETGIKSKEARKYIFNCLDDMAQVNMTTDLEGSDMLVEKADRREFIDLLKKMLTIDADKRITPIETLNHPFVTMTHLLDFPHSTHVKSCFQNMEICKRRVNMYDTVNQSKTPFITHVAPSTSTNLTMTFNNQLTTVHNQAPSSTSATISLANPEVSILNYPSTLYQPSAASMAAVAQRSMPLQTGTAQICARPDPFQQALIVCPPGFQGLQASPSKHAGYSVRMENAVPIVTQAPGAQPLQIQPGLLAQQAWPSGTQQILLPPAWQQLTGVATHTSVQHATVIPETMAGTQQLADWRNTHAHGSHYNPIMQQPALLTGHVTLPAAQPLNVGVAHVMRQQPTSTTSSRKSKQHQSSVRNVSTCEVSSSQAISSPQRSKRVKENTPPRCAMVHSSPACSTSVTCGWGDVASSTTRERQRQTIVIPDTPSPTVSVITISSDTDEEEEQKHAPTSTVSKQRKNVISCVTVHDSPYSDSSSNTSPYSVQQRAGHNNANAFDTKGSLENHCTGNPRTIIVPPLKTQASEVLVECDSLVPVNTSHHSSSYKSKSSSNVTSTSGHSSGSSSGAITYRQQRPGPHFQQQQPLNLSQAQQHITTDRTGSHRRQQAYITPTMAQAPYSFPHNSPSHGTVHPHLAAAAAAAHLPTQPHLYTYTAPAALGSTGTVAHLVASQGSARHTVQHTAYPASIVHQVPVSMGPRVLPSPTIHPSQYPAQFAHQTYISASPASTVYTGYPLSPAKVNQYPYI

[9] = target: Homeodomain-interacting protein kinase 2 (Homo sapiens) (UniProt Q9H2X6); details: at 10 µM
[10] = target: Homeodomain-interacting protein kinase 3 (Homo sapiens) (UniProt Q9H422); details: at 1 µM
Homeodomain-interacting protein kinase 3 (Homo sapiens), sequence (Q9H422 whole entry, looked up): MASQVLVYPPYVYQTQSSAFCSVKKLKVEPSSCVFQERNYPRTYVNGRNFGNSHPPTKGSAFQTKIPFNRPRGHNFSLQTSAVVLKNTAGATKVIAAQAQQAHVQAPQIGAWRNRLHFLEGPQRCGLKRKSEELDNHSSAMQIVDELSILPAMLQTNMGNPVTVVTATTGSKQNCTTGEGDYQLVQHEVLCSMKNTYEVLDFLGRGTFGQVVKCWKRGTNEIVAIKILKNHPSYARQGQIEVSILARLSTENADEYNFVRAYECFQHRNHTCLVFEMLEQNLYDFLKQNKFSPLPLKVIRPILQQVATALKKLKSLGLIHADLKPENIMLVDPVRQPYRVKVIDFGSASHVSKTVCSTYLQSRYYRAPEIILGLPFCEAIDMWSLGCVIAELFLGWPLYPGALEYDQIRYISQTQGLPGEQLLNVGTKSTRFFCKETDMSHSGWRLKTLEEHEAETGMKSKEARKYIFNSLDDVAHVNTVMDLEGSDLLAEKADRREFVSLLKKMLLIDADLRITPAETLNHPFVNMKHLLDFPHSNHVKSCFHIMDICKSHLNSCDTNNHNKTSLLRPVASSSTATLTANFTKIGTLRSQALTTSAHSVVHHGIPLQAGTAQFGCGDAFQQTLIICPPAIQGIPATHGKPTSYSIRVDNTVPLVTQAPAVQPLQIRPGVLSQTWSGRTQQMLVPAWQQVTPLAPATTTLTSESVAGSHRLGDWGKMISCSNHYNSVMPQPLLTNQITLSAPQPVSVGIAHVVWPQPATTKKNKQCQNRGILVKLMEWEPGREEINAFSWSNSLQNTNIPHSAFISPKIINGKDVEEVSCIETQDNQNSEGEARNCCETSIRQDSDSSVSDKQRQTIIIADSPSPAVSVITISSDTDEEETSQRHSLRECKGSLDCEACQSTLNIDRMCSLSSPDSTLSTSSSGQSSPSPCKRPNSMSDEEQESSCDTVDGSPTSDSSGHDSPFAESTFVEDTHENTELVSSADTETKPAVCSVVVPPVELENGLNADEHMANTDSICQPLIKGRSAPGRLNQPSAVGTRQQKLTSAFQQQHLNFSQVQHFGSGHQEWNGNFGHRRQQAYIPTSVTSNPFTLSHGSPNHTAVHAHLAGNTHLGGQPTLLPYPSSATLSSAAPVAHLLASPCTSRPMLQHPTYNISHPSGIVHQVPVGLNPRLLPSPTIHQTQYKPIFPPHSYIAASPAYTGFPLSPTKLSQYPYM

Structure (SMILES) | residual activity [1] [%] | residual activity [2] [%] | residual activity [3] [%] | residual activity [4] [%] | residual activity [5] [%] | residual activity [6] [%] | residual activity [7] [%] | residual activity [8] [%] | residual activity [9] [%] | residual activity [10] [%]
Cc1cncc2cccc(S(=O)(=O)N3CCCN(C(=O)CN)C[C@H]3C)c12 | 28 | 94 | – | – | – | – | – | – | – | –
C[C@@H](N)[C@H]1CC[C@H](C(=O)Nc2ccncc2)CC1 | 89 | 102 | 75 | 68 | 105 | 84 | 109 | 103 | 101 | 91
N#Cc1cnc2cnc(NCc3cccnc3)cc2c1Nc1ccc(F)c(Cl)c1 | 94 | – | 46 | 39 | 62 | 42 | – | 94 | 84 | –
COc1ccc(OC)c2c(=S)c3ccccc3[nH]c12 | 83 | 105 | 100 | 85 | 118 | 94 | 67 | 98 | 53 | 99
c1ccc2c(-c3ccncc3)c[nH]c2c1 | 79 | 95 | – | 135 | 94 | 88 | 98 | 100 | 85 | 95
CCN(CC)C(=O)c1ccc(Nc2nc(OCC3CCCCC3)c3nc[nH]c3n2)cc1 | 78 | – | 72 | 15 | 75 | 26 | – | – | 28 | 99
c1ccc(-c2n[nH]cc2-c2ccnc3ccccc23)nc1 | 87 | 98 | – | – | 85 | – | 105 | 98 | 101 | 100
CCC(=O)Nc1ccc2ncnc(Nc3cccc(Br)c3)c2c1 | 86 | 98 | 125 | 142 | 108 | 96 | 105 | 104 | 103 | 92
Cc1cccc(-c2[nH]c(C(C)(C)C)nc2-c2ccc3c(c2)OCO3)n1 | 97 | 93 | – | – | 104 | 93 | 102 | 97 | 96 | –
COc1ccc(C(=O)Nc2sc3c(c2C(N)=O)CCCC3)cc1OC | 81 | 99 | 121 | 105 | 81 | 99 | 105 | 99 | 96 | 94
Oc1ccc(-c2nc(-c3ccc(F)cc3)c(-c3ccncc3)[nH]2)cc1 | 96 | 103 | 95 | 42 | 88 | 28 | 96 | 99 | 95 | 106
O=[N+]([O-])c1ccc(-c2nc(-c3ccc(F)cc3)c(-c3ccncc3)[nH]2)cc1 | 92 | 111 | 99 | 84 | 73 | 83 | – | 107 | 100 | 110
CN(C)CCCn1cc(C2=C(c3c[nH]c4ccccc34)C(=O)NC2=O)c2ccccc21 | 7 | 90 | 18 | 2 | 24 | 3 | 53 | 69 | 21 | 87
COc1cccc(-c2cc(=O)c3ccccc3o2)c1N | 97 | 112 | – | 77 | 106 | 103 | 92 | 109 | 95 | 99
Oc1c2ccccc2c2c3c(cccc13)N=N2 | 27 | 93 | 54 | 40 | 74 | 58 | 62 | 55 | 15 | 73
CO[C@H]1C[C@@H]2CC[C@@H](C)[C@@](O)(O2)C(=O)C(=O)N2CCCC[C@H]2C(=O)O[C@H]([C@H](C)C[C@@H]2CC[C@@H](O)[C@H](OC)C2)CC(=O)[C@H](C)/C=C(\C)[C@@H](O)[C@@H](OC)C(=O)[C@H](C)C[C@H](C)/C=C/C=C/C=C/1C | 86 | 91 | 117 | 193 | 96 | – | 101 | 103 | 99 | 91
COc1cc2ncnc(Nc3ccc(Oc4ccccc4)cc3)c2cc1OC | 92 | 102 | 91 | 178 | 84 | 97 | 106 | 99 | 99 | 94
Nc1ccc2ncnc(NCCc3ccc(Oc4ccccc4)cc3)c2c1 | 88 | 115 | 94 | 89 | 103 | 119 | 97 | 77 | 70 | 92
c1ccc(-c2n[nH]c3c2oc2ccccc23)cc1 | 64 | – | – | – | 95 | 67 | – | 98 | 58 | 92

Source: ChEMBL document CHEMBL2218924, “A broad activity screen in support of a chemogenomic map for kinase signalling research and drug discovery” (Biochem J, 2013)
